Screens deposited in PubChem by several laboratories.
VLA-4 inh: inhibition in human VLA-4 binding assay, primary screen, VLA-4 allosteric modulator project, MLPCN library, flow cytometry, VLA-4 expressing cells | Integrin alpha-4 (Homo sapiens), P13612 | ligand binding flow cytometry | inhibition, % (about 7 µM as worked out from the volumes in the protocol) | 330,000 compounds, 0.2% hits; in the data active = inhibition above about 50%
GASC-1 inh: inhibitors of GASC-1 histone demethylase, primary screen, biochemical, fluorescence, DELFIA europium; GST-JMJD2C(1-420) H3K9me3 demethylation; 330,000 compounds, 0.069% hits; inhibition, % at 2.35 µM; Lysine-specific demethylase 4C (Homo sapiens), Q9H3R0;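 active = more than half of a compound's replicate wells show inhibition beyond 50%, single wells judged on their own value; inconclusive = some, but no more than half, of replicates pass 50% inhibition; inactive = no replicate passes 50% inhibition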;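 note: signal counts dimethyl H3K9 product captured on neutravidin plate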
ABCB6 inh 2: ABCB6 transporter inhibitors, primary screen, K562-ABCB6 cells, flow cytometry, MLPCN library; ATP-binding cassette sub-family B member 6 (Homo sapiens), Q9NP58; K562-ABCB6 porphyrin accumulation, 1 h; stronger effect = lower value; fluorescence ratio to DMSO, % at 10 µM; 360,000 compounds, 0.19% hits; AID 602162, 2011;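 active = fluorescence ratio to DMSO below 75%, the collection mean minus 3 SD; inconclusive = too few cells collected in the well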;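 note: signal is porphyrin accumulated inside mitochondria; lower ratio means ABCB6 inhibition with less porphyrin fluorescence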
PolyA inh: polyadenylation inhibitors in yeast reporter cells, primary screen, luminescence, S. cerevisiae. S. cerevisiae SKY197-pL101 polyadenylation reporter, beta-gal luminescence; efflux-impaired pdr1/pdr3 knockout yeast; score 100 = 6 SD above DMSO. activity score, % at 12 µM. 300,000 compounds, 0.02% hits;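 active = lowest replicate activity score at least 50, where 100 means six control SD above control mean; inconclusive = lowest score under 50 but half or more replicates reach 50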;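 note: yeast exposed to compound for 9 h at 30 °C; higher score means more reporter readthrough which indicates perturbed polyadenylation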
Each line names hits and unclear results; the compound was inactive in the other large screens. This is a sample that favours compounds with a hit; in the whole collection about 0.44% have one here.

COc1ccccc1/C=C/C=N/n1c(-c2cc(C)[nH]n2)n[nH]c1=S	none
CS/C(=N\S(=O)(=O)c1cccs1)Nc1cccc(Cl)c1C	PolyA inh 85.9
Cc1ccc2nc(NC(=O)CCn3c(=O)sc4ccccc43)sc2c1	ABCB6 inh 2 72.0
CCOC(=O)N1CCC(c2nc3ccccc3[nH]2)CC1	GASC-1 inh 53.4
CNC(=O)c1nn(-c2ccc(C)cc2)ccc1=O	none
Cc1nn(C)c(Oc2cccc(Cl)c2)c1C=O	ABCB6 inh 2 74.0
O=C(N/N=C/c1cc2c(cc1Br)OCO2)c1c[nH]c2ccccc12	VLA-4 inh 50.3
Cc1ccc(NC(=O)Cn2c(=S)[nH]c3ccccc32)cc1	none
CCN(CC(=O)NCc1cccs1)C(=O)c1cccc(S(=O)(=O)NCc2ccccc2)c1	none
O=C(CCNC(=O)c1ccc(Br)cc1)NCc1ccncc1	none
COc1ccc(NC(=O)C2CCN(S(=O)(=O)c3ccc(C)cc3)CC2)cc1OC	ABCB6 inh 2 74.0
CCc1nnc(NC(=O)CSc2nnc(-c3ccc(O)cc3)n2C)s1	none
O=C(NCCC1=CCCCC1)c1c(O)nc2ccccn2c1=O	PolyA inh 69.1
COc1ccc(NC(=O)C(Cl)=C(Cl)Cl)cn1	none (no result: VLA-4 inh)
C=CCNC(=O)c1ccc(N(C)S(=O)(=O)c2ccc(OC)cc2)cc1	ABCB6 inh 2 61.0
COc1ccc(-c2csc(Nc3ncccc3C)n2)cc1OC	none
Cc1cc(-c2n[nH]c(=S)n2/N=C/C=C/c2ccccc2)n[nH]1	ABCB6 inh 2 65.0
CCC(C)(C)C1CCC2(CC1)NC(=O)N(CC(=O)N(C)Cc1ccc3c(c1)OCCO3)C2=O (stereo not drawn)	none (no result: PolyA inh)
c1ccc(-c2nccc(-c3ccco3)n2)nc1	none
CCC(=O)N1CCc2cc(Br)cc(S(=O)(=O)NCCN3CCCC3)c21	none
CC(NC(=O)CCCCCCN1C(=O)c2ccccc2C1=O)c1ccc2c(c1)CCCC2 (stereo not drawn)	PolyA inh 82.4
OCCn1c(SCCOc2ccccc2)nc2ccccc21	none
CCCOc1ccc(CNC(=S)N/N=C/c2ccc([N+](=O)[O-])cc2)cc1	ABCB6 inh 2 62.0
Cc1cccc(-c2nnc3sc(-c4ccccc4C)nn23)c1	none
CC1CN(Cc2c(O)ccc3c2oc(=O)c2ccccc23)CC(C)O1 (stereo not drawn)	GASC-1 inh 53.6
Cc1c(NC(=O)Cn2nc(C(F)(F)F)c3c2CCCC3)c(=O)n(-c2ccccc2)n1C	none
NNC(=O)c1nn(-c2ccc(Cl)cc2)ccc1=O	GASC-1 inh 55.0
O=C(NCc1n[nH]c(=S)n1-c1cccc(Cl)c1)c1ccc(S(=O)(=O)N2CCCCC2)cc1	GASC-1 inh 83.8
Cn1c(N)c(C(=O)COC(=O)c2ccc(-c3ccccc3)cc2)c(=O)n(C)c1=O	none (no result: PolyA inh)
Cc1ccc(/C=c2\sc3nc(-c4ccco4)nn3c2=O)o1	none
Cc1ccc2c([N+](=O)[O-])cccc2n1	none
CC1(C)CC(=O)C(C(C2=C(O)CC(C)(C)CC2=O)c2ccco2)C(=O)C1 (stereo not drawn)	none
c1ccc(-c2nc(-c3ccco3)cs2)nc1	GASC-1 inh 55.8
COc1cc(NC(=O)c2ccno2)cc(C(=O)Nc2cccc(C(F)(F)F)c2)c1	none
N#CC1=C(S)N=C(N)C(c2nc(-c3ccccc3)cs2)C12CCCCC2 (stereo not drawn)	none
Cc1cc(-c2nnc(SCC(=O)Nc3ccccc3F)n2N)n[nH]1	none
Cc1onc(-c2ccccc2)c1NC(=O)Nc1ccc(OC(F)F)cc1	none
C#CC(=O)N(c1ccc(OC)c(OC)c1)C(C(=O)NC1CCCC1)c1cccs1 (stereo not drawn)	ABCB6 inh 2 55.0
Cn1nc(-c2ccccn2)nc2c(=O)n(C)c(=O)nc1-2	GASC-1 inh 53.9, PolyA inh inconclusive
CCN(CC(=O)NCC1CCCO1)S(=O)(=O)c1ccc(Cl)cc1 (stereo not drawn)	GASC-1 inh 50.4
CCn1cc(C(=O)NC2CCCc3c2cnn3-c2cccc(C)c2C)cn1 (stereo not drawn)	ABCB6 inh 2 65.0
Cc1cc2c(cc1C)CSC(c1c(O)ccc3ccccc13)SC2	none
COc1ccc(Br)cc1CN(C)CC(=O)NCc1ccc(F)cc1	GASC-1 inh 52.7
CCOc1ccc(-c2ccc(SCc3ccccn3)nn2)cc1	VLA-4 inh 60.8
CC1CC(C)CN(CCCNC(=O)c2ccc3nc(N4CCOCC4)sc3c2)C1 (stereo not drawn)	none
CC(=O)NC(Cc1cccc(C)c1)C(=O)NC1CCN(c2ncccc2[N+](=O)[O-])CC1 (stereo not drawn)	none
CC(/C=C(\NC(=O)c1ccccc1)C(=O)N=Nc1c(O)[nH]c2ccc(C)cc12)=C\c1ccccc1	ABCB6 inh 2 73.0
CCOc1ccc(CCNC(=O)c2ccc3nc(N4CCOCC4)sc3c2)cc1OCC	none
COc1ccc(NC(=O)/C(Cl)=C(/Cl)S(=O)Cc2ccc(Cl)cc2)cn1 (stereo not drawn)	ABCB6 inh 2 37.0 (no result: VLA-4 inh, GASC-1 inh, PolyA inh)
Cc1noc(C)c1COc1ccc(C(=O)NCCc2ccc(S(N)(=O)=O)cc2)cc1	none
COc1ccc(NS(=O)(=O)c2cc3c(cc2C)NC(=O)CO3)c(OC)c1	none
COC(=O)c1cn(NC(=O)c2cccc(N(C)C)c2)c(=O)c2ccccc12	ABCB6 inh 2 72.0
CCc1cc[n+](-c2nc3ccccc3nc2[N-]S(=O)(=O)c2ccc(Br)s2)cc1	none
COc1ccc(NC(=O)/C(Cl)=C(/Cl)S(=O)(=O)Cc2ccccc2)cn1	ABCB6 inh 2 60.0 (no result: VLA-4 inh)
CCc1ccc(-c2ccc(SCc3ccccn3)nn2)cc1	none
O=c1cc2oc3cc(O)c(O)cc3c(-c3ccccc3[N+](=O)[O-])c-2cc1O	GASC-1 inh 57.3
CC(=O)NC(Cc1cccc(F)c1)C(=O)NC1CCN(c2ncccc2[N+](=O)[O-])CC1 (stereo not drawn)	VLA-4 inh 56.9
Cc1nnc(N/N=C\c2ccc(-c3ccccc3[N+](=O)[O-])o2)n1N	GASC-1 inh 54.7
C/C(=N/NC(=O)Cn1nc2ccccc2n1)c1ccc(F)cc1	ABCB6 inh 2 74.0
CSc1nc(C)c2cc(C)oc2n1	none
O=C(N1CCCCC1)N1CCC(c2nc3ccccc3[nH]2)CC1	none
O=C1C(Cl)=C(Nc2ccc3cn[nH]c3c2)C(=O)c2ccccc21	ABCB6 inh 2 65.0
CC1(C(=O)NS(=O)(=O)c2cccc(F)c2)CCN1C(=O)CCc1ccc(Cl)cc1Cl (stereo not drawn)	none (no result: VLA-4 inh, GASC-1 inh, PolyA inh)
COc1cc(/C=C2\SC(=S)N(NC(=O)c3cccnc3)C2=O)ccc1O	PolyA inh 86.2
CCOC(=O)C1=C(C)C2C3C(=O)N(c4cc(C)ccc4C)C(=O)C3C1(C)C1C(=O)N(c3cc(C)ccc3C)C(=O)C21 (stereo not drawn)	none
CCOCCCNC(=O)C(c1ccc(C)cc1)N(Cc1cccs1)C(=O)c1ccccn1 (stereo not drawn)	none
COc1cccc(OCC(=O)Nc2ccccc2-c2ccccc2)c1	none
C/C(=N\NC(=O)c1ccc(F)cc1)c1ccc(NC(=O)Cc2ccccc2)cc1	none
CCC(=O)N1CCc2cc(Br)cc(S(=O)(=O)CC(=O)OC)c21	GASC-1 inh 99.1
CN(C(=O)c1ccc(NC(=O)Cc2ccc(NC(=O)C3CCN(C(=O)c4ccccc4)CC3)cc2)cc1)C1CC1	GASC-1 inh 57.6 (no result: PolyA inh)
